Compound activity from PubChem BioAssay.
Sampled rows, rich in hits. Any-hit rate of the full collection: about 1.2%.
EPAC1 antagonist – antagonists of human EPAC1; O95398; EPAC1 GEF assay, Rap1b-BODIPY-GDP exchange fluorescence; Potency, µM (series often up to 115 µM), for the others: top-dose activity change, negative = inhibition, hits mostly inhibitors; hit rate 0.14% among 360,000;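 note: plate controls were vehicle for no effect and positive control for full effect; nearly all actives have a fitted effect of over 50% in size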
EPAC2 agonist – activates human EPAC2 exchange factor | Potency, µM (series often up to 154 µM), without a hit: top-dose activation, hits mostly activators | EPAC2 activation, biochemical qHTS; response scale: 100% = 6.5 mM cAMP response | AID 720711 | Q8WZA2 | hit rate 0.079% among 360,000; note: nearly all actives have a fitted effect of over 50% in size
Target sequence (Q8WZA2 whole entry, looked up): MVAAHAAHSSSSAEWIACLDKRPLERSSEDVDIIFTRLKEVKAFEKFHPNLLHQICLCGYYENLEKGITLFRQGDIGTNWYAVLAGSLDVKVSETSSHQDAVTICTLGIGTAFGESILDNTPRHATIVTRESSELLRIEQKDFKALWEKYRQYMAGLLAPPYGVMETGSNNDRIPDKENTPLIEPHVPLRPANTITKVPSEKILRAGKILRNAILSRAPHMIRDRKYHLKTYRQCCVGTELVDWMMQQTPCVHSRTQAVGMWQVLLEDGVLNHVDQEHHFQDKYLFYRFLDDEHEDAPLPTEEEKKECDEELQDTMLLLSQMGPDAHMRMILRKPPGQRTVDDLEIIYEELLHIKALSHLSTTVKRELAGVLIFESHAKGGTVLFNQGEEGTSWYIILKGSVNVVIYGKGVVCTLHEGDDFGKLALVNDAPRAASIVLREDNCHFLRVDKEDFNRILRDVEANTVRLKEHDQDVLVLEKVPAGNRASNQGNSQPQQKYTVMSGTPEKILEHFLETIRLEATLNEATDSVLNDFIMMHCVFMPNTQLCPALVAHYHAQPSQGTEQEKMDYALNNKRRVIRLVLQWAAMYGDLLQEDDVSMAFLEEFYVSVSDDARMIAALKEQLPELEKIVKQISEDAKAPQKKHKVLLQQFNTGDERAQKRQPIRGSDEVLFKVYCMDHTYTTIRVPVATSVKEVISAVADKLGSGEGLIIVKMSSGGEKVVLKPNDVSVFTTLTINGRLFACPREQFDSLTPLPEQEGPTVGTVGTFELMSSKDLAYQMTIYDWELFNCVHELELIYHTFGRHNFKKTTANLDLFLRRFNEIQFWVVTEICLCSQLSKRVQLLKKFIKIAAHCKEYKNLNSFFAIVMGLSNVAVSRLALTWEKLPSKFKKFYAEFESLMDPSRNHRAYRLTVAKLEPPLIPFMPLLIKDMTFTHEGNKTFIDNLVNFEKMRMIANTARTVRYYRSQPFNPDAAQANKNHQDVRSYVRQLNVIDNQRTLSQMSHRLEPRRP
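Compounds were titrated in qHTS against a Rap1B-BODIPY-GDP (250 nM) complex with EPAC2 (100 nM) and GDP (50 uM). BODIPY-GDP release tracked at 480/540 nm over 30 min at room temperature, normalized to 6.5 mM cAMP.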
USP1 inh – blocks the human USP1/UAF1 deubiquitinase complex | O94782 | recombinant USP1/UAF1, Ub-Rhodamine cleavage fluorescence | Potency, µM (top dose mostly 57.1 µM), inactives show at the highest dose activity change, negative = inhibition, hits mostly inhibitors | hit rate 0.23% among 390,000 | AID 743255; note: % is set by controls: 0 for no effect and ±100 for the full control effect; nearly all actives have a fitted effect of over 60% in size
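In this screen, compounds sit with the deubiquitinase complex (1nM) for 15 min at room temperature before Ub-Rho is added at 150nM final. Fluorescence rise is then followed for 6 reads every 60 seconds.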
VDR inhibitor – blocks the human vitamin D receptor; VDR-SRC2-3 peptide fluorescence polarization, 2 h; Potency, µM, for inactives: max response, negative = inhibition, hits mostly inhibitors; hit rate 0.93% among 400,000; AID 504847; note: % is set by controls: 0 for no effect and ±100 for the full control effect
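Inhibition of the VDR/SRC2-3 peptide interaction is quantified by fluorescence polarization. Compounds (23 nl, pintool) incubate with the reagents for 2 hours at ambient room temperature.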
EPAC1 agonist – EPAC1 (human) agonism. EPAC1 agonist qHTS, biochemical assay; response scale: 100% = response to 6.5 mM cAMP. Potency, µM (series often up to 154 µM), without a hit: at the highest dose activation, usual class: activators. hit rate 0.073% among 360,000; note: nearly all actives have a fitted effect of over 60% in size
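Compounds were pinned as a concentration titration into mixtures of EPAC1 (100 nM), BODIPY-GDP-loaded Rap1B (250 nM) and GDP (50 uM). After 5 min at room temperature, fluorescence was followed for 30 min; activity was scaled to 6.5 mM cAMP.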
EPAC2 antagonist – EPAC2 (human) antagonism | Q8WZA2 | EPAC2 GEF exchange of Rap1B-BODIPY-GDP, fluorescence | Potency, µM (doses to about 114 µM), inactives show at the highest dose activity, negative = inhibition, actives largely listed as inhibitors | hit rate 0.18% among 360,000 | AID 720708; note: % is set by controls: 0 for no effect and ±100 for the full control effect; nearly all actives have a fitted effect of over 45% in size
Starred values were filed as active, the others as inactive. Calls come from the whole dose curve; as a rule, active = well fitted curve in the direction sought with a large enough effect; inconclusive = small, poorly fitted or top-dose-only effect, or another doubt; inactive = no such curve, though single readings can be large; an effect the other way counts as inactive or inconclusive. Potency is the fitted concentration of half-maximal effect.

How did O=C(NCc1cccc(F)c1)c1cccc2c1C(=O)c1ccc(N3CCCC3)cc1S2(=O)=O do in these assays?
EPAC1 antagonist: 79%; EPAC2 agonist: inconclusive; USP1 inh: inconclusive; VDR inhibitor: -7%; EPAC1 agonist: 28µM*; EPAC2 antagonist: 124%

Results for COc1ccc(N2CSC3=C(C#N)C(c4cccs4)CC(=O)N3C2)cc1 (stereo unspecified) ?
EPAC1 antagonist: 6%; EPAC2 agonist: 5%; USP1 inh: 3%; VDR inhibitor: -9%; EPAC1 agonist: 11%; EPAC2 antagonist: 4%

How did C=CC1=C(C)C2=Cc3c(C=C)c(C)c4[n]3[Sn+2][n]3c(c(C)c(CCC(=O)O)c3=CC3=NC(=C4)C(C)=C3CCC(=O)O)=CC1=N2 do in these assays?
VDR inhibitor: 35µM*

How did Cc1nn(S(=O)(=O)c2ccc(C(C)(C)C)cc2)c(C)c1S(=O)(=O)N1CCCCCC1 do in these assays?
USP1 inh: -20%; VDR inhibitor: 17%

Results for CN(C)c1ccc(/C=C/c2nc3ccccc3c(=O)n2-c2ccc(C(=O)O)cc2)cc1 ?
EPAC1 antagonist: 164%; EPAC2 agonist: -29%; USP1 inh: inconclusive; VDR inhibitor: -22%; EPAC1 agonist: 63µM*; EPAC2 antagonist: -10%

Results for COCCNC(=O)COc1ccc(OCCNC[C@H](O)COc2ccccc2)cc1 ?
VDR inhibitor: 15%

Results for CC1(C)CC(NS(=O)(=O)c2ccc(Cl)cc2)CC(C)(C)N1 ?
EPAC1 antagonist: -2%; EPAC2 agonist: 6%; USP1 inh: 1%; VDR inhibitor: 89µM*; EPAC1 agonist: 8%; EPAC2 antagonist: -1%

Results for O=C(c1ccncc1)N1CCC2(CCCN(c3cccc(-c4ccccc4)c3)C2)CC1 ?
VDR inhibitor: 45µM*

Results for COc1ccc(C(=O)N2CCC[C@@]3(CCN(c4ccncc4)C3)C2)cc1 ?
VDR inhibitor: 14%

What do the screens show for `Nc1ncnc2c1C(c1ccccc1)c1c(ccc3ccccc13)O2` (stereo unspecified)?
EPAC1 antagonist: -18%; EPAC2 agonist: 6%; VDR inhibitor: -18%; EPAC1 agonist: -3%; EPAC2 antagonist: 13µM*

Results for C=CCOc1ccccc1C(=O)/C=C1/C(=O)Nc2ccccc21 ?
EPAC1 antagonist: -1%; EPAC2 agonist: 13%; USP1 inh: -18%; VDR inhibitor: 22µM*; EPAC1 agonist: 15%; EPAC2 antagonist: -11%

What do the screens show for `O=C(O)c1cccc(S(=O)(=O)Nc2ccccc2-c2ccccc2)c1`?
EPAC1 antagonist: -10%; EPAC2 agonist: -7%; USP1 inh: -16%; VDR inhibitor: -12%; EPAC1 agonist: -20%; EPAC2 antagonist: 7%

What do the screens show for `Fc1ccc(C(Nc2ccccn2)c2c[nH]c3ccccc23)cc1` (stereo unspecified)?
EPAC1 antagonist: -15%; EPAC2 agonist: 2%; USP1 inh: -12%; VDR inhibitor: -16%; EPAC1 agonist: 10%; EPAC2 antagonist: 45µM*

How did Cc1ccc(/C=C2/CNC/C(=C\c3ccc(C)cc3)C2=O)cc1 do in these assays?
VDR inhibitor: 2µM*

What do the screens show for `COc1ccc(OC)c(/C=C2\SC(=S)N(Cc3cccnc3)C2=O)c1`?
EPAC1 antagonist: 4%; EPAC2 agonist: 112µM*; USP1 inh: -17%; VDR inhibitor: -9%; EPAC1 agonist: 9%; EPAC2 antagonist: 10%

What do the screens show for `CN1CSC2=C(C#N)C(c3cccc(OCc4ccccc4)c3)CC(=O)N2C1` (stereo unspecified)?
EPAC1 antagonist: inconclusive; EPAC2 agonist: 1%; USP1 inh: -20%; VDR inhibitor: 45µM*; EPAC1 agonist: -10%; EPAC2 antagonist: -5%
